This is an account of results in PubChem BioAssay.

Activity calls are given as the source filed them.

The test system of assay [1] is Plasmodium falciparum Sir2 (PF13_0152, Sir2A). The experiment in a line: Plasmodium falciparum Sir2A binding compounds – biochemical, small-molecule microarray, 635 nm fluorescence, primary screen (AID 1098).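 Further: score merges spot fluorescence intensity with its signal-to-noise ratio.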 The following applies: fluorescence 635 nm, higher = more signal.
Assay [2] is described as follows: probe aDKK1 binding to arrayed compounds – biochemical, biotinylated probe, 635/667 nm fluorescence, primary screen (AID 1099).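 Further: score merges 667nm spot fluorescence with signal to noise across triplicate slides.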 The following applies: small-molecule microarray, higher = more signal.
Assay [3] is described as follows: probe aCHRDL2 binding to arrayed compounds – biochemical, biotinylated probe, 635/667 nm fluorescence, primary screen (AID 1100). The conditions noted are these: small-molecule microarray, higher = more signal.
Assay [4] can be described thus: change in splice reporter luminescence, either direction, cell-based, HEK293, spliceosome inhibition project, primary screen (AID 1101).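 Further: HEK293 cells carrying a splicing-competent luciferase reporter gene; test concentration not given here.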 The conditions noted are these: HEK293 splicing luciferase reporter, 24 h, higher = more signal, called active from +8 up or from −8 down.
Assay [5] concerns the target Fibroblast growth factor 10 (Homo sapiens) (UniProt O15520). In words: compounds binding fibroblast growth factor 10 – biochemical, small-molecule microarray, 635 nm fluorescence, primary screen (AID 1102). The following applies: FGF10 binding, fluorescence 635 nm, higher = more signal.
In assay [6] the test system is glycogen synthase kinase-3 (GSK3A per assay name; protocol says GSK3B). In words: compounds binding glycogen synthase kinase-3 – biochemical, small-molecule microarray, 635 nm fluorescence, GSK3A, primary screen (AID 1103). Further: the record names both GSK3A and GSK3B. The conditions noted are these: fluorescence 635 nm, higher = more signal.
Assay [7] addresses Epidermal growth factor receptor (Homo sapiens) (UniProt P00533). In words: compounds binding epidermal growth factor receptor – biochemical, small-molecule microarray, 635 nm fluorescence, primary screen (AID 1104).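 Further: score merges 667 nm emission intensity with spot signal to noise over triplicate slides.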 The following applies: EGFR binding, higher = more signal.
Assay [8] has as its target Follistatin-related protein 3 (Homo sapiens) (UniProt O95633). The experiment in a line: compounds binding follistatin-related protein 3 – biochemical, small-molecule microarray, 635 nm fluorescence, primary screen (AID 1105).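 Further: score merges emission near 667 nm and signal to noise per printed spot across three slides.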 The conditions noted are these: FSTL3 binding, higher = more signal.
Assay [9] addresses Dickkopf-related protein 1 (Homo sapiens) (UniProt O94907). The experiment in a line: small molecules binding DKK1 protein – biochemical, small-molecule microarray, 635 nm fluorescence scan, primary screen (AID 1106).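 Further: score merges emission near 667 nm with signal to noise over three replicate slides.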 The conditions noted are these: higher = more signal.
The subject of assay [10] is Inhibin beta A chain (activin A). In words: small molecules binding activin A – biochemical, small-molecule microarray, 635 nm fluorescence scan, primary screen (AID 1107).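 Further: mouse activin A protein probed at 4.33 µg/mL on printed slides; score merges bound-protein fluorescence near 667 nm with spot signal-to-noise.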 The conditions noted are these: INHBA, higher = more signal.
Assay [11] has as its system Human papillomavirus type 1a protein E7 (residues 44-93). In words: small molecules binding HPV E7 44-93 – biochemical, small-molecule microarray, residues 44-93, 635 nm fluorescence, primary screen (AID 1108).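 Further: E7 fragment applied at 1 µg/mL in TBST for 1 h at 4 C; score combines spot fluorescence with its signal to noise ratio.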 The conditions noted are these: fluorescence 635 nm, higher = more signal.
Assay [12] can be described thus: hepatitis C replication reporter changes, two-sided – Huh7 cells, luciferase reporter, HCV replication inhibitor project, primary screen (AID 1109).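 Further: huh7 hepatoma cells harbouring a luciferase neomycin HCV replicon reporter; luciferase luminescence as measure of HCV replicon replication; test concentration not given here.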 The following applies: Huh7 HCV replicon luciferase reporter, 48 h; higher = more signal. A general note: In a reporter assay the amount or activity of a reporter protein is the signal.
Assay [13] addresses Left-right determination factor 2 (Homo sapiens) (UniProt O00292). In words: small molecules binding LEFTY2 protein – biochemical, small-molecule microarray, 635 nm fluorescence scan, primary screen (AID 1110). The conditions noted are these: higher = more signal.
For assay [14], the target named is Calmodulin-1 (Homo sapiens) (UniProt P0DP23). In words: small molecules binding calmodulin-1 with EGTA – biochemical, small-molecule microarray, Cy5-labelled CALM1, profiling panel (AID 1111).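 Further: labelled calmodulin applied in Tris saline Tween buffer holding calcium plus EGTA and DTT.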 The conditions noted are these: Cy5-CALM1 binding fluorescence, higher = more signal.
For assay [15] the target is unchanged. The experiment in a line: small molecules binding Ca-loaded calmodulin-1 – biochemical, small-molecule microarray, Cy5-labelled CALM1, plus calcium, artefact control for SMM control-protein annotation, profiling panel (AID 1112).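 Further: score merges spot fluorescence with signal to noise from triplicate slides.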 The following applies: Cy5-CALM1 binding fluorescence, higher = more signal.
The nature of assay [16]: probe aWnt5a binding to arrayed compounds – biochemical, biotinylated probe, 635/667 nm fluorescence, primary screen (AID 1113).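 Further: score merges 667 nm fluorescence intensity with signal-to-noise per printed feature.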 The following applies: small-molecule microarray, higher = more signal.
Assay [17] is described as follows: probe aShh binding to arrayed compounds – biochemical, biotinylated probe, 635/667 nm fluorescence, primary screen (AID 1114).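 Further: probe is biotin-labelled aShh protein from a stem cell growth factor screen; measures binding of labelled protein to compounds printed on the slide; score merges feature fluorescence at 667 nm with signal-to-noise.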 The conditions noted are these: small-molecule microarray, higher = more signal.
Assay [18] is described as follows: probe aNog binding to arrayed compounds – biochemical, biotinylated probe, 635/667 nm fluorescence, primary screen (AID 1115).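 Further: probe is biotinylated aNog protein used at 0.15 µg/mL for 1 h at 4 C; z-score combines 667 nm fluorescence of each spot with its signal to noise.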 The conditions noted are these: small-molecule microarray, higher = more signal.
For assay [19], the target named is Torsin-1A-interacting protein 1 (Homo sapiens) (UniProt Q5JTV8). In words: compound microarray binding of lysate hLAP1 – cell lysate, small-molecule microarray, COS7 lysate, 635/667 nm fluorescence, primary screen (AID 1116). The conditions noted are these: 635 nm fluorescence, higher = more signal.
Assay [20] addresses Alpha-bungarotoxin (Bungarus multicinctus) (UniProt P60615). The experiment in a line: compounds binding labelled alpha-BTX control protein – biochemical, small-molecule microarray, Alexa647 label, 635/667 nm fluorescence, artefact control for SMM control protein annotation, profiling panel (AID 1117). The following applies: alpha-BTX-A647 binding fluorescence, higher = more signal.

Left-right determination factor 2 (Homo sapiens), sequence (O00292 whole entry, looked up): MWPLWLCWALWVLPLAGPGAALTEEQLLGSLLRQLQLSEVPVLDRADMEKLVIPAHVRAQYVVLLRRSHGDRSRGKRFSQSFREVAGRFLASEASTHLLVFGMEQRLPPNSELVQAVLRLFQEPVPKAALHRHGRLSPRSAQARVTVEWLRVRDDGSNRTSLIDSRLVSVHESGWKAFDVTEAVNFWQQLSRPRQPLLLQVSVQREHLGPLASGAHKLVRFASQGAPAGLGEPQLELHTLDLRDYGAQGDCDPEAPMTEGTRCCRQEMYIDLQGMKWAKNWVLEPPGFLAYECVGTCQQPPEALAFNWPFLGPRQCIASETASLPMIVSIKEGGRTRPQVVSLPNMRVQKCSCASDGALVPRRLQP
Alpha-bungarotoxin (Bungarus multicinctus), sequence (P60615 whole entry, looked up): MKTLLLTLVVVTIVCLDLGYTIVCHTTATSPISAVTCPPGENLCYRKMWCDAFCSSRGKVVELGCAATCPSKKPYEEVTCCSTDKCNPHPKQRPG
Dickkopf-related protein 1 (Homo sapiens), sequence (O94907 whole entry, looked up): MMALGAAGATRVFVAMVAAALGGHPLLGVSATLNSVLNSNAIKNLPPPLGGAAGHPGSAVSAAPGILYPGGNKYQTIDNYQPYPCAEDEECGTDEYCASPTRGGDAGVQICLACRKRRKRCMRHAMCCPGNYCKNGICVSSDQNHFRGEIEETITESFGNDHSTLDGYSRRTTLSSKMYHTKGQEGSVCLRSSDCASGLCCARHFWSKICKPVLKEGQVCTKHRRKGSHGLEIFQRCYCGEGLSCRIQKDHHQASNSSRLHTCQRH
Epidermal growth factor receptor (Homo sapiens), sequence (P00533 whole entry, looked up): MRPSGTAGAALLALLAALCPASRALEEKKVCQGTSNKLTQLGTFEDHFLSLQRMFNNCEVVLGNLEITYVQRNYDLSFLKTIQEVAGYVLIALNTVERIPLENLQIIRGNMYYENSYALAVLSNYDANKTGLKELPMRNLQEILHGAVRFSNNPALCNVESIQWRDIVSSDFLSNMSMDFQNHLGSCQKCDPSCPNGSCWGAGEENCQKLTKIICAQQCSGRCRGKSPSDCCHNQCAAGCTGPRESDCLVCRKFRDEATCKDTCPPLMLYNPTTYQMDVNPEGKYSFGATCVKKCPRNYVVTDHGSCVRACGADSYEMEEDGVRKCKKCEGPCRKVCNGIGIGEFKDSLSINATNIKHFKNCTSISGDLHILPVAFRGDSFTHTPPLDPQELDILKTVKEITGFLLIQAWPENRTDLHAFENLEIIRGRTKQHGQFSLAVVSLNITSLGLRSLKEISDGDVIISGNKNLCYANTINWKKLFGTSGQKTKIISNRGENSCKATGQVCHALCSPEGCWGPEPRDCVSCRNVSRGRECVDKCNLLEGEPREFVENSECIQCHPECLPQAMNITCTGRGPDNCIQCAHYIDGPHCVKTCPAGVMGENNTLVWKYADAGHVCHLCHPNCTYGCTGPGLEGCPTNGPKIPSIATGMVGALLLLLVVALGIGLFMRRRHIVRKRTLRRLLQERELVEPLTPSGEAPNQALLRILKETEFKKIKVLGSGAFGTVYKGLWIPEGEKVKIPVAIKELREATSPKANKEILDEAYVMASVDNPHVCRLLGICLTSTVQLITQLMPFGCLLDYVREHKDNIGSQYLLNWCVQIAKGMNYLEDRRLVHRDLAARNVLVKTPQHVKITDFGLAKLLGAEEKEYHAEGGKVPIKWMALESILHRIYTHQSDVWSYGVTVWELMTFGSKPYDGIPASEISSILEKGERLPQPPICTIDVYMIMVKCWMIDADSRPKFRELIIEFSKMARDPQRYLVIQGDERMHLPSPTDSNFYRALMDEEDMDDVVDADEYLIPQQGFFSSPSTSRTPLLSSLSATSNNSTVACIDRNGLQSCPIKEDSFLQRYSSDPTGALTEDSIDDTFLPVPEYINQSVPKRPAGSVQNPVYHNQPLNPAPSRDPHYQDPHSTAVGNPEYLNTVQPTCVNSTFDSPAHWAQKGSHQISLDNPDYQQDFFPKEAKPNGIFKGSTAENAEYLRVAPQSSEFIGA
Fibroblast growth factor 10 (Homo sapiens), sequence (O15520 whole entry, looked up): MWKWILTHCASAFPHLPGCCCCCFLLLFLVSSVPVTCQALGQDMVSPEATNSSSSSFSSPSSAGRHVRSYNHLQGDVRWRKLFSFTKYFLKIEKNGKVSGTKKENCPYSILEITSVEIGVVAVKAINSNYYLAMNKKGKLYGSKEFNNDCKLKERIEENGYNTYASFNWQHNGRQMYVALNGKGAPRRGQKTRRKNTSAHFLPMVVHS
Follistatin-related protein 3 (Homo sapiens), sequence (O95633 whole entry, looked up): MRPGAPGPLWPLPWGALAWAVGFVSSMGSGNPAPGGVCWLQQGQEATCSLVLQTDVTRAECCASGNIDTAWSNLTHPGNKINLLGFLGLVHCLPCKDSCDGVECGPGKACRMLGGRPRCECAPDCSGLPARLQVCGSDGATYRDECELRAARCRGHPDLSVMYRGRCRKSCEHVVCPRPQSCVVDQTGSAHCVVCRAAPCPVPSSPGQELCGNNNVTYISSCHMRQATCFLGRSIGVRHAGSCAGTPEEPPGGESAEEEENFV
Torsin-1A-interacting protein 1 (Homo sapiens), sequence (Q5JTV8 whole entry, looked up): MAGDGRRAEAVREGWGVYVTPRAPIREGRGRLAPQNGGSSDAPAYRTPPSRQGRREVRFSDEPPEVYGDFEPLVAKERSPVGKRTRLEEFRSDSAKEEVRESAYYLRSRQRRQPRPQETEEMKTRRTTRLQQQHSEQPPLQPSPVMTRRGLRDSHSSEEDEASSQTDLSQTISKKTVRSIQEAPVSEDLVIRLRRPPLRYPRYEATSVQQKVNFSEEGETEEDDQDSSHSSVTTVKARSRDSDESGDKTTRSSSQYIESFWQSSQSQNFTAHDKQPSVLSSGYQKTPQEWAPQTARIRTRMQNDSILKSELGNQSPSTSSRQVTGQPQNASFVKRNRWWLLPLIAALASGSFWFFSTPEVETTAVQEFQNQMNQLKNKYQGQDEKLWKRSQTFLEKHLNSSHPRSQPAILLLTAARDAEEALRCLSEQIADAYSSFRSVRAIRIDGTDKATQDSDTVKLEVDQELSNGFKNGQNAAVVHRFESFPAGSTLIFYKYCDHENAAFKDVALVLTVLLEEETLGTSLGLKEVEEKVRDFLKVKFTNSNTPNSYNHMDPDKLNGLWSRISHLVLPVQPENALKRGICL

For the molecule `CC(C)(C)OC(=O)CC[C@]1(C(N)=O)N=C(c2ccc(OCCCO)cc2)O[C@H]1c1ccccc1N=[N+]=[N-]`, the composite z-score was 0.793 in assay [1]; 0.929 in [2]; 0.975 in assay [3]; 1.5 in assay [5]; -0.0657 in [6]; -0.204 in assay [7]. In addition, the composite z-score in assay [8] was 0.0699; in assay [9], -0.307; in assay [10], 1.23; in assay [11] it was 0.97; in assay [13] it was -0.143; in assay [14] it was 1.53. Further, the composite z-score amounted to 1.1 in [15]; 0.0371 in assay [16]; 0.232 in assay [17]; 0.886 in [18]; 0.791 in assay [19]; 1.43 in assay [20]. Besides, the z-score in assay [4] was -1.24 (inactive); in assay [12], 0.697.
Regarding `COC(=O)C(CC#Cc1ccc2c(c1)[C@]1(C(=O)N2)[C@H](c2ccc(OCCO)cc2)N2[C@H](c3ccccc3)[C@H](c3ccccc3)OC(=O)[C@H]2[C@@H]1C(N)=O)C(=O)OC`, the composite z-score in [1] is 1.01; in assay [2], -0.201; in [3], 0.669; in [5], -0.122; in assay [6] it was -0.0277; in assay [7] it was -0.69. In addition, the composite z-score was 0.025 in [8]; -0.531 in assay [9]; 0.161 in [10]; 1.41 in [11]; -0.584 in [13]; 0.627 in assay [14]. In addition, the composite z-score in assay [15] is -0.113; in assay [16] it was -0.156; in assay [17], -0.123; in [18], -0.14; in assay [19] it was -0.358; in assay [20], 1.4. The z-score was 0.373 (inactive) in assay [4] and -1.68 in assay [12].
As to `COC(=O)[C@@]1(Cc2ccc(OC)cc2)[C@H]2c3cc(C(=O)N(C)C)n(Cc4c(CO)[nH]cc(C)c4=O)c3C[C@H]2CN1C(=O)c1ccccc1`, the composite z-score is 0.258 in assay [1]; 0.899 in assay [2]; 0.731 in assay [3]; -0.17 in [5]; 0.664 in [6]; 0.0854 in assay [7]. For the same molecule, the composite z-score in assay [8] is 0.128; in assay [9], -0.14; in [10] it was 0.779; in [11], 0.784; in assay [13] it was -0.0944; in assay [14] it was 1.1. Also, the composite z-score in assay [15] is 0.351; in assay [16], 0.302; in assay [17], 0.04; in assay [18], -0.211; in [19], 0.376; in [20], 0.302. Further, the z-score in [4] was 0.323 (inactive); in assay [12] it was -1.37.
For `CC(C)(C)OC(=O)CC[C@@]1(C(N)=O)N=C(c2ccc(OCCCO)cc2)O[C@@H]1c1ccccc1CN=[N+]=[N-]`, the composite z-score in [1] is 0.469; in [2], 1.42; in [3] it was 1.08; in assay [5] it was 1.48; in assay [6] it was 1.1; in [7], 0.0813. The composite z-score was 0.211 in assay [8]; -0.105 in [9]; 0.854 in assay [10]; 1.35 in [11]; -0.0243 in assay [13]; 2.47 in assay [14]. Further, the composite z-score in assay [15] turned out to be 1.9; in [16] it was 0.188; in assay [17], 0.553; in assay [18], 1.52; in assay [19] it was 1.48; in assay [20], 2.58. Also, the figures for the z-score in [4] and in assay [12] were -0.169 (inactive) and 0.0506, respectively.
As to `C=CC[C@H](O)c1ccc(O)c2ccccc12`, the composite z-score in assay [1] was 0.623; in [2] it was -0.196; in [3], -0.0155; in assay [5], 1.1; in [6], 1.01; in [7] it was 1.04. In addition, the composite z-score in assay [8] is 1.42; in [9], 1.34; in assay [10], 1.21; in assay [11], 0.7; in assay [13], 0.685; in assay [14], -0.536. Besides, the composite z-score was -1.32 in [15]; -0.0521 in assay [16]; 0.151 in assay [17]; -0.158 in [18]; 0.655 in [19]; 1.23 in assay [20]. For the same molecule, the z-score in [4] is -1.26 (inactive); in assay [12], -2.04.
For the molecule `COCCCNC(=O)[C@@]1(Cc2ccccc2I)c2ccccc2C(=O)N(Cc2ccccc2C(F)(F)F)[C@H]1c1ccc(CO)cc1`, the composite z-score in [1] is 0.228; in [2], 0.201; in assay [3], 0.883; in assay [5], 0.0125; in [6], -0.559; in assay [7] it was -1.71. Further, the composite z-score is -0.961 in assay [8]; -1.68 in assay [9]; -0.601 in assay [10]; 1.1 in assay [11]; -2.26 in assay [13]; -0.285 in assay [14]. Also, the composite z-score in assay [15] is -0.664; in [16], -0.136; in assay [17], -0.0848; in assay [18], 0.2; in [19], -0.0065; in assay [20], -0.458. The z-score in [4] is 0.544 (inactive); in assay [12], -0.594.
